# The campaign covered roughly 39,000 compounds. About 1,500 (3.8%) were called active. What follows is part of a selection rich in actives, with near analogues and random picks from the rest.
# System: HSkMC (human skeletal muscle cells)
# Assay: cytotoxicity call (relative viability < 0.9)
# Conditions: 10 µM
row,SMILES,cytotoxicity call
1,Cc1ccc(S(=O)(=O)Nc2ccc3c(c2)C(=O)N([C@H](C)CO)C[C@H](C)[C@@H](CN(C)Cc2ccc(C(F)(F)F)cc2)OCCCC[C@@H](C)O3)cc1,inactive
2,C[C@H](CO)N1C[C@H](C)[C@@H](CN(C)Cc2ccc(Cl)c(Cl)c2)OCCCC[C@H](C)Oc2ccc(NC(=O)Nc3ccc(C(F)(F)F)cc3)cc2C1=O,active
3,O=C(c1ccccc1Cl)c1cccnc1-c1nnn(Cc2cc(C(F)(F)F)cc(C(F)(F)F)c2)c1-c1ccncc1,active
4,C[C@@H]1CCCCO[C@H](CN(C)S(C)(=O)=O)[C@H](C)CN([C@@H](C)CO)C(=O)c2cc(NS(=O)(=O)c3cn(C)cn3)ccc2O1,inactive
5,COCCN1CCC(N(Cc2ccc(-c3ccc(C(F)(F)F)cc3)cc2)C(=O)Cn2c(SCc3cccc(F)c3F)cc(=O)c3ccccc32)CC1,active
6,COCC(=O)Nc1ccc2c(c1)C(=O)N(C)C[C@@H](OC)[C@@H](C)CN(Cc1cccc(F)c1)[C@@H](C)CO2,inactive
7,COc1ccc(NC(=O)Nc2ccc3c(c2)C(=O)N([C@@H](C)CO)C[C@@H](C)[C@@H](CN(C)Cc2ccc(Cl)c(Cl)c2)OCCCC[C@H](C)O3)cc1,inactive
8,Cc1ccc(S[C@]2(C(=O)O)CC(=O)N(Cc3ccccc3C(F)(F)F)[C@@H]2c2ccc(CO)cc2)cc1,inactive
9,CCCCc1oc2ccccc2c1C(=O)c1cc(I)c(OCCN(CC)CC)c(I)c1.Cl,inactive
10,Cc1noc(C)c1S(=O)(=O)N(C)C[C@H]1Oc2c(NC(=O)NC3CCCCC3)cccc2C(=O)N([C@H](C)CO)C[C@@H]1C,inactive
11,COc1ccc(CN(C)C[C@H]2OCCCC[C@@H](C)Oc3ccc(NS(=O)(=O)c4ccc(OC)cc4)cc3C(=O)N([C@H](C)CO)C[C@H]2C)cc1,inactive
12,C[C@H]1CCCCO[C@H](CN(C)Cc2ccncc2)[C@@H](C)CN([C@@H](C)CO)C(=O)c2cc(NC(=O)c3ccccc3)ccc2O1,inactive
13,C[C@@H]1CN([C@@H](C)CO)C(=O)c2cc(NC(=O)Nc3ccc(C(F)(F)F)cc3)ccc2O[C@@H](C)CCCCO[C@H]1CN(C)C(=O)Nc1cccc2ccccc12,inactive
14,CN(C)CCCNC(=O)C[C@H]1C=C[C@@H](NS(=O)(=O)c2ccccc2)[C@@H](CO)O1,inactive
15,COc1ccccc1C#Cc1ccc2c(c1)O[C@H](CN(C)Cc1ccncc1)[C@H](C)CN([C@@H](C)CO)S2(=O)=O,inactive
16,C[C@@H]1CCCCO[C@H](CN(C)CC2CC2)[C@@H](C)CN([C@H](C)CO)C(=O)c2cc(NC(=O)Nc3cccc4ccccc34)ccc2O1,inactive
17,C[C@H](CO)N1C[C@H](C)[C@H](CN(C)C(=O)Nc2ccc(C(F)(F)F)cc2)OCCCC[C@H](C)Oc2ccc(NC(=O)NC3CCCCC3)cc2C1=O,inactive
18,Cc1ccccc1S(=O)(=O)N1C[C@H](O)COC[C@H]2O[C@@H](CC(=O)NCc3ccccc3Cl)CC[C@@H]21,inactive
19,COc1ccc(S(=O)(=O)Nc2ccc3c(c2)C(=O)N([C@@H](C)CO)C[C@@H](C)[C@@H](CN(C)Cc2ccncc2)O3)cc1,inactive
20,Cc1noc(C)c1S(=O)(=O)Nc1ccc2c(c1)CC(=O)N([C@@H](C)CO)C[C@H](C)[C@H](CN(C)Cc1ccccc1)O2,inactive
21,C[C@@H]1CN([C@@H](C)CO)C(=O)c2cccc(NS(C)(=O)=O)c2O[C@@H]1CN(C)S(=O)(=O)c1cn(C)cn1,inactive
22,C[C@H]1CN([C@@H](C)CO)C(=O)c2cc(NS(=O)(=O)c3ccccc3)ccc2O[C@@H]1CN(C)S(=O)(=O)c1ccc(F)cc1,inactive
23,CS(C)(=O)=O,inactive

row,SMILES,cytotoxicity call
1,C[C@H](CO)N1C[C@H](C)[C@@H](CN(C)Cc2ccc(Oc3ccccc3)cc2)Oc2ccc(NS(=O)(=O)c3ccc(Cl)cc3)cc2CC1=O,inactive
2,C=CCNC1=C2C[C@H](C)C[C@H](OC)[C@@H](O)[C@H](C)/C=C(\C)[C@H](OC(N)=O)[C@H](OC)/C=C/C=C(\C)C(=O)NC(=CC1=O)C2=O,active
3,C[C@@H]1CN([C@H](C)CO)C(=O)c2cc(NS(C)(=O)=O)ccc2O[C@@H](C)CCCCO[C@H]1CN(C)S(=O)(=O)c1cccs1,inactive
4,Cc1ccc(S(=O)(=O)N(C)C[C@@H]2Oc3ccc(NC(=O)Nc4ccc(C(F)(F)F)cc4)cc3CC(=O)N([C@@H](C)CO)C[C@H]2C)cc1,active
5,COCCNC(=O)C[C@@H]1CC[C@H]2[C@@H](COc3ccc(NC(=O)Nc4cccc(F)c4)cc3C(=O)N2C)O1,inactive
6,C[C@@H]1CCCCO[C@@H](CN(C)Cc2ccc(Cl)c(Cl)c2)[C@H](C)CN([C@@H](C)CO)C(=O)c2cc(N(C)C)ccc2O1,inactive
7,C[C@@H]1CN([C@@H](C)CO)C(=O)c2cc(NS(=O)(=O)c3ccc(F)cc3)ccc2O[C@@H](C)CCCCO[C@@H]1CN(C)Cc1ccc(C(F)(F)F)cc1,inactive
8,C[C@H](CO)N1C[C@H](C)[C@@H](CN(C)CC2CCCCC2)Oc2ccc(NC(=O)Nc3ccc(C(F)(F)F)cc3)cc2C1=O,inactive
9,C[C@@H]1CN([C@H](C)CO)C(=O)c2cc(NC(=O)Nc3ccc(C(F)(F)F)cc3)ccc2O[C@H]1CN(C)Cc1ccc(C(F)(F)F)cc1,active
10,COc1ccc(CN(C)C[C@@H]2OCCCC[C@H](C)Oc3ccc(NC(=O)Nc4cccc5ccccc45)cc3C(=O)N([C@@H](C)CO)C[C@H]2C)cc1,active
11,C=C1C(c2ccc(C)cc2)=CCc2cc(C)cc(C)c21,inactive
12,CC(C)=CCCC(C)(O)C1CC=C(C)CC1 (centres undefined),active
13,COc1ccc(S(=O)(=O)Nc2ccc3c(c2)C(=O)N([C@@H](C)CO)C[C@H](C)[C@H](CN(C)S(=O)(=O)c2ccccc2)O3)cc1,inactive
14,Cc1ccc(S(=O)(=O)Nc2ccc3c(c2)CC(=O)N([C@H](C)CO)C[C@@H](C)[C@H](CN(C)Cc2ccc(Cl)c(Cl)c2)O3)cc1,inactive
15,CC(C)NC(=O)Nc1cccc2c1O[C@H](CN(C)C(=O)NC1CCCCC1)[C@H](C)CN([C@@H](C)CO)C2=O,inactive
16,Cc1noc(C)c1NC(=O)Nc1ccc2c(c1)C(=O)N([C@H](C)CO)C[C@@H](C)[C@H](CN(C)C(=O)Nc1ccc(C(F)(F)F)cc1)O2,inactive
17,C[C@H]1CN([C@@H](C)CO)C(=O)c2cccc(NC(=O)Nc3cccc4ccccc34)c2O[C@H]1CN(C)C(=O)Nc1ccccc1,inactive
18,C[C@@H]1CN([C@H](C)CO)C(=O)c2cc(N(C)C)ccc2O[C@@H](C)CCCCO[C@@H]1CN(C)S(=O)(=O)c1cn(C)cn1,inactive
19,C[C@@H]1CCCCO[C@H](CN(C)S(=O)(=O)c2cn(C)cn2)[C@H](C)CN([C@@H](C)CO)C(=O)c2cc(NC(=O)Nc3ccc(C(F)(F)F)cc3)ccc2O1,inactive
20,C[C@@H]1CN([C@H](C)CO)C(=O)Cc2cc(NC(=O)Cn3cnnn3)ccc2O[C@H]1CN(C)S(=O)(=O)c1cccs1,inactive
21,C[C@@H]1CN([C@H](C)CO)C(=O)Cc2cc(NC(=O)Cn3cnnn3)ccc2O[C@@H]1CN(C)C(=O)Nc1ccc(C(F)(F)F)cc1,inactive
22,C[C@H]1CN([C@@H](C)CO)C(=O)Cc2cc(NC(=O)Nc3ccc(C(F)(F)F)cc3)ccc2O[C@@H]1CN(C)Cc1ccc(Cl)c(Cl)c1,inactive
23,C[C@H]1CN([C@@H](C)CO)C(=O)CCCn2cc(nn2)CO[C@@H]1CN(C)Cc1cccc2c1OCCCO2,inactive

row,SMILES,cytotoxicity call
1,C[C@H](O)C#Cc1ccc2c(c1)O[C@@H](CN(C)C(=O)Nc1ccccc1)[C@@H](C)CN([C@H](C)CO)S2(=O)=O,inactive
2,CN1C(=O)c2cc(NC(=O)C3CCOCC3)ccc2OC[C@@H]2O[C@H](CC(=O)NCc3ccccc3F)CC[C@@H]21,inactive
3,COc1ccc(NC(=O)Nc2ccc3c(c2)C(=O)N([C@H](C)CO)C[C@H](C)[C@@H](CN(C)C(=O)NC2CCCCC2)OCCCC[C@@H](C)O3)cc1,inactive
4,C[C@H]1CN([C@@H](C)CO)C(=O)c2cc(NC(=O)Nc3ccccc3)ccc2O[C@H]1CN(C)Cc1ccc(Cl)c(Cl)c1,active
5,C[C@@H]1CN([C@H](C)CO)S(=O)(=O)c2ccc(C#Cc3ccccn3)cc2O[C@H]1CN(C)Cc1ccccc1,inactive
6,COc1ccc(S(=O)(=O)Nc2ccc3c(c2)C(=O)N([C@@H](C)CO)C[C@@H](C)[C@@H](CN(C)Cc2ccc(Cl)c(Cl)c2)OCCCC[C@@H](C)O3)cc1,active
7,C[C@@H]1CN([C@H](C)CO)C(=O)c2cc(NS(=O)(=O)c3ccc(Cl)cc3)ccc2O[C@@H]1CN(C)Cc1ccc(Oc2ccccc2)cc1,active
8,COc1ccccc1C#Cc1ccc2c(c1)O[C@@H](CN(C)Cc1cccnc1)[C@@H](C)CN([C@@H](C)CO)S2(=O)=O,inactive
9,CN1CCN(Cc2ccc(NC(=O)Nc3ccc(Oc4cc(NC(=O)C5CC5)ncn4)cc3)cc2C(F)(F)F)CC1,active
10,C[C@H]1CN([C@@H](C)CO)C(=O)c2cccc(NC(=O)Nc3cccc4ccccc34)c2O[C@@H]1CN(C)C(=O)Nc1ccccc1,active
11,Nc1nc(Cl)nc2c1ncn2[C@@H]1O[C@H](CO)[C@@H](O)[C@H]1O,inactive
12,C[C@H](CO)N1C[C@H](C)[C@@H](CN(C)CC2CC2)Oc2ccc(NS(=O)(=O)c3ccccc3)cc2C1=O,inactive
13,OCCN1CCOCC1,inactive
14,CO[C@@H]1[C@@H](OC(=O)c2ccc(C)[nH]2)[C@@H](O)[C@@H](Oc2ccc3c(c2C)OC(=O)[C@H](NC(=O)c2[nH]cc(CC(=O)Nc4cc5ccc(O[C@@H]6OC(C)(C)[C@H](OC)[C@@H](OC(=O)c7ccc(C)[nH]7)[C@H]6O)c(C)c5oc4=O)c2C)C3)CC1(C)C,active
15,C[C@H](O)C#Cc1cnc2c(c1)C(=O)N([C@H](C)CO)C[C@@H](C)[C@@H](CN(C)C(=O)CN1CCOCC1)O2,inactive
16,O=C(Oc1cccc2cccnc12)c1ccccc1,inactive
17,COc1ccc(S(=O)(=O)Nc2ccc3c(c2)C(=O)N([C@@H](C)CO)C[C@H](C)[C@@H](CN(C)C(=O)Nc2ccc(C(F)(F)F)cc2)OCCCC[C@@H](C)O3)cc1,inactive
18,Nc1ccc(-n2cc(CCC(=O)NO)nn2)cc1,inactive
19,Cc1noc(C)c1S(=O)(=O)Nc1ccc2c(c1)C(=O)N([C@H](C)CO)C[C@@H](C)[C@H](CN(C)S(=O)(=O)c1cccs1)O2,inactive
20,C[C@@H]1CN([C@H](C)CO)C(=O)Cc2cc(NC(=O)Nc3ccc(F)cc3)ccc2O[C@@H]1CN(C)Cc1ccc(Oc2ccccc2)cc1,active
21,C[C@H](CO)N1C[C@H](C)[C@H](CN(C)Cc2ccc(C(F)(F)F)cc2)Oc2c(NC(=O)Nc3ccc4c(c3)OCO4)cccc2C1=O,inactive
22,C[C@@H]1CCCCO[C@H](CN(C)Cc2ccc(Cl)c(Cl)c2)[C@@H](C)CN([C@@H](C)CO)C(=O)c2cc(NC(=O)Cc3ccccc3)ccc2O1,inactive
23,O=[N+]([O-])c1cc(N(CCO)CCO)ccc1NCCO,inactive

# Source: the antibiotic and cytotoxicity screens of Wong et al. (2023)
